According to PubChem BioAssay AID623868 (Vanderbilt High Throughput Screening Facility, 2012):
About 760 (36%) of roughly 2,100 compounds were called active.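 The calls were made as follows: active = thallium-flux fluorescence traces judged by eye to show enhanced or reduced glutamate response, manual score 1 or -1, so both directions (some results past the limit were not filed as active); inactive = the rest, including fluorescent or raised-baseline compounds.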 Only a sample is shown.

Experiment: thallium influx changes without GIRK channels – cell-based, HEK-293 rmGlu8, no GIRK, thallium flux, counter-screen for GIRK activator project, confirmation (AID 623868);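 also: extra codes mark interference with 3 for fluorescent and 4 for baseline rise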
Details: thallium flux fluorescence, at 10 µM, actives lie on both sides, codes: 1 enhancer, -1 blocker, 0 none, thallium stimulus containing EC20 glutamate

| Structure (SMILES) | manual score |
| --- | --- |
| N=c1c(C(=O)NCc2ccco2)cc2c(=O)n3ccccc3nc2n1CCc1ccccc1 | 0 (inactive) |
| C=CCn1c(-c2cccs2)nc2ccccc21 | 0 (inactive) |
| O=C(NNC(=O)c1sccc1-n1cccc1)c1ccc(Cl)cc1 | 1 (active) |
| CCCCOc1ccc(C(=O)NNC(=S)NC(=O)CC)cc1 | 1 (active) |
| COC(=O)c1ccc(NC(=O)C23CC4CC(C2)CC(n2cncn2)(C4)C3)cc1 | 0 (inactive) |
| Cc1cc2[nH]c(=O)c3ccccc3n2n1 | 0 (inactive) |
| C/C(CC(O)c1ccc2ccccc2n1)=N/O (centres undefined) | 0 (inactive) |
| CN(C)/C=C/C(=O)/C=C/c1cn(-c2ncc(C(F)(F)F)cc2Cl)c2ccccc12 | 0 (inactive) |
| Cc1cccc(NC(=S)N2CCC(C(=O)c3ccc(F)cc3)CC2)c1C | 0 (inactive) |
| CC1CC(C)CN(Cc2nc(N)nc(Nc3ccc4ccccc4c3)n2)C1 (centres undefined) | 0 (inactive) |
| Cc1ccc(NC(=O)c2ccc(COc3ccc4c(c3)CCC4)cc2)c(C)c1 | 0 (inactive) |
| CCOC(=S)NC(=O)c1sc2ccccc2c1Cl | 1 (active) |
| COC(=O)c1ccc(C(=O)NC(=S)Nc2nc3c(s2)CCCC3)cc1 | 1 (active) |
| NC(=O)Nc1cccc2ccccc12 | 0 (inactive) |
| N#Cc1ccsc1NC(=O)CN1CCN(c2ccc(O)cc2)CC1 | 0 (inactive) |
| CCOC(=O)Cn1c(=N)n(Cc2ccccc2F)c2ccccc21 | 0 (inactive) |
| Cc1cccc(NC(=S)NC(=O)CCc2ccccc2)c1 | 1 (active) |
| Cc1cccc(OCC(O)Cn2c(=N)n(CCN3CCCCC3)c3ccccc32)c1 (centres undefined) | 0 (inactive) |
| Cn1cc(S(=O)(=O)Nc2ccc(F)cc2F)c(=O)n(C)c1=O | 0 (inactive) |
| O=C(c1ccco1)N1CCN(C(=O)c2cnn3c2NC(c2cccs2)CC3C(F)(F)F)CC1 (centres undefined) | 0 (inactive) |
| Cn1sc(NC(=O)c2cccc(Cl)c2)nc1=O | -1 (active) |
| Cc1cc(C)c2c(c1)/C(=N/NC(=S)Nc1ccc(F)cc1)CCC2 | 0 (inactive) |
| COc1cccc(NC(=O)Nc2cccs2)c1 | 0 (inactive) |

| Structure (SMILES) | manual score |
| --- | --- |
| CC(C)N(CCn1c(=S)[nH]c2ccccc2c1=O)C(C)C | 1 (active) |
| O=C(Cc1ccccc1)NC(=S)Nc1cccc(C(F)(F)F)c1 | 0 (inactive) |
| CC1(C)Cc2nc(NCCN3CCOCC3)c(C#N)cc2CO1 | 0 (inactive) |
| O=S(=O)(Cc1ccccc1)N1CCc2ccccc21 | 3 (inactive) |
| COC(=O)c1ccc(CSc2ccc3nnc(-c4ccccc4)n3n2)o1 | -1 (active) |
| Cc1cc(C)nc(N2CCCC(C(=O)NCCc3ccc(F)cc3)C2)n1 (centres undefined) | 0 (inactive) |
| Cc1sc2nc(C3CC3)nc(SCC(=O)N3CC(=O)Nc4ccccc43)c2c1C | 1 (active) |
| Cc1sccc1C1C(C#N)=C(N)SC(N)=C1C#N | -1 (active) |
| S=C(Nc1ccccc1Cl)Nc1ccc(Cl)cc1Cl | 1 (active) |
| COc1ccc(CCC(=O)NCc2cnn(C)c2)cc1 | 0 (inactive) |
| CN=C(C)C1=C(O)C(C(=O)OC)C(C)(C)CC1=O (centres undefined) | 0 (inactive) |
| Cc1c(C)[n+](=O)c2c(n1[O-])CCC2 | 0 (inactive) |
| O=C1CC(C(=O)Nc2ccc(Br)cc2)C2(CCCC2)O1 (centres undefined) | 0 (inactive) |
| CCOC(=O)c1c(NS(=O)(=O)c2cccc(OC)c2)sc2c1CCC2 | 1 (active) |
| O=C(CSc1ccccc1)N(c1ccc(Br)cc1)c1nccs1 | 0 (inactive) |
| CCN(CC)CC(O)COc1ccccc1C(=O)CCc1ccccc1 (centres undefined) | 0 (inactive) |
| CCOc1ccc(C(=O)CN2CCN(S(=O)(=O)c3ccc(Br)cc3)CC2)cc1 | 0 (inactive) |
| CC1(C)Cc2ccccc2-c2nnc(SCC(=O)N3CCN(c4ccccc4)CC3)n21 | 0 (inactive) |
| Cc1[nH]n(-c2ccc(Cl)cc2)c(=O)c1/C=N/c1nnc(-c2ccccc2)s1 | 1 (active) |
| CCOc1ccccc1NC(=O)CSc1nnc(-c2ccco2)n1Cc1ccco1 | -1 (active) |
| CCc1ccc(/C=C/C(=O)C2C(=O)c3ccccc3C2=O)cc1 | 1 (active) |
| CC(C)(C)C1CCc2[nH]nc(C(=O)O)c2C1 (centres undefined) | -1 (active) |
| Cc1cccc(NC(=O)COc2ccc(Br)cc2/C=N/O)c1 | 0 (inactive) |

| Structure (SMILES) | manual score |
| --- | --- |
| O=C(NC(=S)Nc1cc([N+](=O)[O-])ccc1Cl)c1ccccc1 | 0 (inactive) |
| CC1CCN(c2ccccc2NC(=S)NC(=O)c2cccs2)CC1 | 1 (active) |
| S=c1[nH]c2cc(Cl)ccc2s1 | 1 (active) |
| CCCCn1c(-c2csc3c2CCCC3)n[nH]c1=S | 0 (inactive) |
| CCCn1cc(NC(=O)c2cc(-c3ccccc3)on2)cn1 | 1 (active) |
| CC(C)CCn1c(S(=O)(=O)O)nc2ccccc21 | 0 (inactive) |
| CSC(=O)NC12CC3CC(CC(C)(C3)C1)C2 | 0 (inactive) |
| CCCOc1cccc(-c2cc(-c3n[nH]c(=S)n3CC)c3ccccc3n2)c1 | 1 (active) |
| c1csc(CCNc2ncnc3sc4c(c23)CCC4)c1 | -1 (active) |
| CC(=O)Oc1ccc(N(C(C)=O)S(=O)(=O)c2cccs2)c2ccccc12 | 0 (inactive) |
| CCCCSc1nc(N)c(NC(=O)c2ccco2)c(=O)[nH]1 | 0 (inactive) |
| Cc1ccc(NCC(=O)Nc2cccc(S(=O)(=O)N(C)C)c2)c(Cl)c1 | 0 (inactive) |
| COC(=O)COn1c(SC(C)C)nc2ccccc2c1=O | 0 (inactive) |
| Cc1ccc(OCC(=O)NC(=S)Nc2cccc(C)n2)cc1 | 1 (active) |
| CCOc1ccccc1N1CCN(S(=O)(=O)c2cccs2)CC1 | 0 (inactive) |
| CCC(C(=O)OCC(=O)Nc1ccc(Cl)c(S(=O)(=O)N(C)C)c1)c1ccccc1 (centres undefined) | 0 (inactive) |
| CCOC(=O)c1c(C)[nH]c(=S)c(C#N)c1-c1ccc(Cl)cc1 | 0.5 (inactive) |
| CCOc1ccccc1NC(=O)CSc1nnc(-c2ccccn2)n1Cc1ccco1 | -1 (active) |
| CC(C)CCNC(=O)C(C)N(Cc1ccc(F)cc1)C(=O)c1ccc(CN2CCCCC2)o1 (centres undefined) | 0 (inactive) |
| CC(C)Cn1cnc2c(c(-c3ccccc3)c(-c3ccccc3)n2Cc2ccco2)c1=N | 0 (inactive) |
| O=C(Nc1nnc(-c2ccc(Cl)cc2)o1)c1nc2ccccc2s1 | 1 (active) |
| CCc1cc2cc(C)ccc2nc1SCC(=O)N1CCN(C(=O)c2ccco2)CC1 | 0 (inactive) |
| CCOC(=O)c1c(CNCCN(CC)CC)n(C)c2cc(Br)c(OC)cc12 | 0 (inactive) |

| Structure (SMILES) | manual score |
| --- | --- |
| O=C1Nc2cc(S(=O)(=O)N3CCCC3)ccc2N2CCCC12 (centres undefined) | 0 (inactive) |
| O=C(COc1ccccc1F)NC1CCN(Cc2ccccc2)CC1 | 0 (inactive) |
| Fc1ccc(NC(=S)N/N=C/c2cccc(Br)c2)c(F)c1 | 1 (active) |
| Cc1cccc(NC(=S)NC(=O)c2cc(-c3ccccc3)nc3ccccc23)c1 | 0 (inactive) |
| CN(Cc1ccccc1)C(=S)NC(=O)C1CCCCC1 | 1 (active) |
| C=CCn1c(=O)c2c(C)c(C)sc2n2c(Nc3ccc(OC)cc3)nnc12 | -1 (active) |
| Cc1cc(C)cc(OCC(=O)N2N=C(C(F)(F)F)CC2(O)C(C)(C)C)c1 (centres undefined) | 0 (inactive) |
| CCOC(=O)C1(C(C)(C)CC)CC(CSc2nc3ccccc3[nH]2)OC1=O (centres undefined) | 0 (inactive) |
| COc1ccc(CNC(=O)C(C#N)c2nc3ccccc3nc2N2CCCC2)cc1 (centres undefined) | 3 (inactive) |
| COc1ccc(/C=C2\N=C(SC)NC2=O)cc1 | 1 (active) |
| O=C(NC(=S)Nc1nc2c(ccc3ccccc32)s1)c1cccs1 | 1 (active) |
| CCOC(=O)Cn1c(=O)oc2cc(S(=O)(=O)Nc3ccc(N(CC)CC)cc3C)ccc21 | 0 (inactive) |
| O=C(/C=C/c1ccccc1)NC(NC(=S)Nc1cccc(Cl)c1)C(Cl)(Cl)Cl (centres undefined) | 0 (inactive) |
| COc1cccc(-c2cc(C(=O)NC3CCCC3)no2)c1 | 0 (inactive) |
| Cc1ccc(NC(=O)CN2c3cccc4cccc(c34)S2(=O)=O)cc1S(=O)(=O)N1CCOCC1 | 0 (inactive) |
| COc1ccc(C)cc1NC(=O)C(=O)NNC(=O)c1ccco1 | 1 (active) |
| Cc1ccccc1-c1nc(CS(=O)(=O)CC(=O)NCCCN2CCCC2)c(C)o1 | 0 (inactive) |
| CN1CCN(C(=S)NC(=O)/C=C/c2cccc3ccccc23)CC1 | 0 (inactive) |
| O=c1c2ccccc2nc(-c2cccc(Cl)c2)n1O | 1 (active) |
| Cc1nc(C)c(C(=O)Nc2ccc(Oc3ccccc3)cc2)o1 | 0 (inactive) |
| CC(C)CNC(=S)NC(=O)c1ccc(F)cc1 | 1 (active) |
| COc1cc(NC(=O)CCn2c(=O)[nH]c3ccsc3c2=O)cc(OC)c1 | 0 (inactive) |
| Cc1ccc(C)c(NC(=S)NNC(=O)c2cc3c(s2)CCC(C)C3)c1 (centres undefined) | 1 (active) |

| Structure (SMILES) | manual score |
| --- | --- |
| CCOc1ccc(-c2nc(-c3cccnc3)no2)cc1OCC | 0 (inactive) |
| CC(/C=N/n1c(C2CCCCC2)n[nH]c1=S)=C\c1ccccc1 | 1 (active) |
| COC(=O)C(C)N(C(=O)c1cccc(Cl)c1)c1c(C)cccc1C (centres undefined) | -1 (active) |
| Cc1ccc(OCC(=O)N/N=C/c2cccn2C)cc1 | 0 (inactive) |
| COc1ccc(S(=O)(=O)N(CCc2ccccc2)CC(=O)O)cc1 | 0 (inactive) |
| COc1ccc(C(=O)NC(=S)N2CCC(C)CC2)cc1 | 1 (active) |
| COc1cc(/C=C(/C#N)c2ccc(F)cc2)ccc1OCc1ccc(C(=O)O)o1 | -1 (active) |
| COC(=O)NC(=S)Nc1ccc(Oc2ccc(Cl)cc2Cl)c(Cl)c1 | 1 (active) |
| Cc1nc2ccc(NS(=O)(=O)c3ccc4c(c3)OCCO4)cc2s1 | 0 (inactive) |
| O=C(NC(=S)Nn1cnc2c(cnn2-c2ccccc2)c1=O)c1ccc(Oc2ccccc2)cc1 | 1 (active) |
| CC1(C)Cc2c(sc3[nH]c(=S)n(Cc4ccccc4)c(=O)c23)CO1 | 1 (active) |
| CC(C)c1cc(C(F)(F)F)n2nc(C(=O)Nc3ccc4c(c3)OCO4)cc2n1 | 0 (inactive) |
| CCOc1ccccc1N1CCN(C(=S)NC(=O)C23CC4CC(CC(C4)C2)C3)CC1 | 0.5 (inactive) |
| Cc1ccc2nsnc2c1NC(=S)NC(=O)c1ccco1 | 1 (active) |
| CCOc1ccc(-n2c(SC(C)C(=O)OC)nc3c(c2=O)SCC3)cc1 (centres undefined) | -1 (active) |
| CCOC(=O)Cc1csc(NC(=O)Nc2ccccc2)n1 | 0 (inactive) |
| C#CC(CO)N(CCN(Cc1ccccc1)C(C#C)CO)Cc1ccccc1 (centres undefined) | 0 (inactive) |
| CC1=C(C(=O)OCC2CCCO2)C(c2ccc(C)o2)C2=C(CC(c3ccc(F)cc3)CC2=O)N1 (centres undefined) | -1 (active) |
| O=C(N/N=C1/C(=O)c2cccc3cccc1c23)c1ccc(Cl)cc1 | 1 (active) |
| S=c1nc(-c2ccc(Br)cc2)oc2c1CCCC2 | 1 (active) |
| CCOC(=O)/C(=C\C=C1/Sc2cc(OCC)c(OCC)cc2N1CC)C(C)=O | 3 (inactive) |
| CC(C)NC(=S)NC(=O)c1ccc(Cl)cc1Cl | 1 (active) |
